Pf growth 96h = Primary qHTS for delayed death inhibitors of the malarial parasite plastid, 96 hour incubation; Potency, µM (doses to about 28.7 µM), for the others: top-dose activity change, negative = inhibition, most hits filed as inhibitors; 320,000 tested, 6.9% active; P. falciparum luciferase reporter growth, 96 h; note: % is set by controls: 0 for no effect and ±100 for the full control effect
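Plates of compound plus infected erythrocytes (2% hematocrit, 0.05% parasitemia final) incubate 96 hours, 37 C, 5% CO2. Detection reagent added; reduced luminescence from the parasites' luciferase reporter flags inhibition.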
Vaccinia Venus = qHTS for Stage-Specific Inhibitors of Vaccinia Orthopoxvirus: Venus Reporter Primary qHTS; Vaccinia virus Venus reporter expression, fluorescence; Potency, µM (titrated, usually from 36.5 µM), for the others: top-dose activity change, negative = inhibition, most hits filed as inhibitors; 330,000 tested, 0.46% active; AID 720580, 2013; calls by dose curve; tested in A549 cells; note: % is set by controls: 0 for no effect and ±100 for the full control effect; nearly all actives have a fitted effect of over 30% in size
NS1 inh = qHTS Assay for Inhibitors of Influenza NS1 Protein Function; Potency, µM (top dose mostly 46.1 µM), for the others: top-dose activity, positive = more growth; 270,000 tested, 0.4% active; AID 2326, 2010; calls by dose curve; note: actives are rising curves; nearly all actives have a fitted effect of over 50% in size
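Compounds were scored for reversing the slow growth caused by influenza A NS1 in S. cerevisiae, measured by optical density at 600 nm. Assay medium contained 2% galactose at pH 6.0; NS1-free yeast of the same strain were the positive control.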
Vaccinia mCherry = qHTS for Stage-Specific Inhibitors of Vaccinia Orthopoxvirus: mCherry Reporter Primary qHTS; Vaccinia virus mCherry reporter infection, fluorescence; Potency, µM (highest dose often 36.5 µM), for inactives: at the top dose activity change, negative = inhibition, most hits filed as inhibitors; 310,000 tested, 0.63% active; AID 720579, 2013; calls by dose curve; tested in A549 cells; note: % is set by controls: 0 for no effect and ±100 for the full control effect; nearly all actives have a fitted effect of over 35% in size
Pf growth 48h = Primary qHTS for delayed death inhibitors of the malarial parasite plastid, 48 hour incubation | P. falciparum luciferase growth in erythrocytes, 48 h | Potency, µM (series often up to 28.7 µM), for the others: at the highest dose activity change, negative = inhibition, actives largely listed as inhibitors | 310,000 tested, 5.9% active; note: % is set by controls: 0 for no effect and ±100 for the full control effect
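Luciferase-expressing parasites in RBCs, 2% Hct / 0.1% parasitemia final; RPMI 1640 + 0.5% Albumax; 37 C, 5% CO2, one generation; luminescence read-out, lower signal = inhibition.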
HCV inh = qHTS Assay for Inhibitors of Hepatitis C Virus (HCV). Potency, µM (series often up to 41.8 µM), for inactives: at the top dose activity change, negative = inhibition, usual class: inhibitors. Huh7.5.1 HCVcc-Cre infection, luciferase reporter, 44 h. 340,000 tested, 3.4% active; note: % is set by controls: 0 for no effect and ±100 for the full control effect
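Cells seeded at 1,000/well and cultured 4 h, then compounds added followed by HCVcc-Cre virus (~0.5 moi). After 44 h further culture, luciferase substrate was added, plates held 15 min at room temperature, and luminescence read for 15 sec.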
The depositor's hits bear a star; i = inactive; u = inconclusive; x = not tested or not shown; [ ] = another dose, or the depositor's remark. Sampled rows, rich in hits. Any-hit rate of the full collection: about 11%. Unless noted, calls come from the whole dose curve; as a rule, active = well fitted inhibition curve with a large enough effect; inconclusive = small, poorly fitted or top-dose-only effect, or another doubt; inactive = no such curve, though single readings can be large or run the other way. Potency is the fitted concentration of half-maximal effect.

SMILES | Pf growth 96h | Vaccinia Venus | NS1 inh | Vaccinia mCherry | Pf growth 48h | HCV inh
Cc1ccc(O)c(C(=O)CC(=O)c2ccc(C(C)(C)C)cc2)c1 | u | x | 20.6% | x | u | u
CCOC(=O)c1c(C)nc(C)c(C(=O)OCC)c1-c1ccc(Br)cc1 | 13.1µM* | -12.4% | -14.1% | -15.1% | -22.9% | -23.1%
C(=C1/CCCC2=C1Nc1ncnn1C2c1ccccc1)/c1ccccc1 (stereo unspecified) | -9.2% | x | u | x | 11.7µM* | x
O=C(Nc1ccc2c(c1)OCO2)c1ccc(Cl)s1 | 169.8% | x | -64.5% | x | x | u
Cc1ccc(C)c(Cn2nnc3c(=O)[nH]c(C4CCCN(C(=O)CC(C)C)C4)nc32)c1 (stereo unspecified) | x | x | -7.2% | x | u | -19.8%
O=C1NC(c2cn(-c3ccccc3)nc2-c2cccs2)C(C(=O)c2cccnc2)C(O)(C(F)(F)F)N1 (stereo unspecified) | 13.1µM* | -16.1% | -51.3% | x | x | 14.9%
O=C(Nc1ccncc1)c1cc(S(=O)(=O)N2CCN(c3ccccc3)CC2)ccc1Cl | u | -22.8% | x | -5.9% | 11.7µM* | u
COc1cccc(C(=O)Nc2cc(C(=O)NCc3ccc(C)cc3)ccc2N2CCC3(CC2)CC(c2ccccc2)=NO3)c1 | 1.31µM* | -6.5% | 24.8% | -9.6% | u | -11.5%
CCC(CC)C(=O)Nc1cc([N+](=O)[O-])ccc1Cl | 7.38µM* | -5.5% | u | i | -1.0% | -15.5%
CC(OCC(O)CN(C)Cc1nc2ccccc2c(=O)[nH]1)c1ccc(Cl)cc1 (stereo unspecified) | u | -29.0% | 3.3% | i | u | 10µM*
Cc1c(N=Nc2c(-c3ccc([N+](=O)[O-])cc3)[nH]n(C(N)=S)c2=O)cccc1[N+](=O)[O-] | u | -14.0% | x | u | 1.6% | 8.91µM*
CCC(=O)Nc1ccc(S(=O)(=O)N2CCOCC2)cc1 | 20.8% | -9.6% | -15.3% | i | x | 18.4%
Cc1ccc(NC(=O)CSc2nc3ccc(Nc4nc(N5CCOCC5)nc(N5CCOCC5)n4)cc3s2)cc1 | u | 0.2% | 23.5% | -10.4% | u | -16.5%
CCOC(=O)c1ccc(CSc2nnc(C)n2N)o1 | x | 2.6% | 6.8% | x | 15.2% | 7.8%
CCN1CCN(C(=O)Nc2ccc(Cc3ccc(NC(=O)N4CCN(CC)CC4)cc3)cc2)CC1 | 10.4µM* | 1.1% | -2.1% | -10.3% | u | u
CCS(=O)(=O)c1nc(S(=O)(=O)c2ccc(Cl)cc2)c(NCCCN2CCCC2=O)s1 | u | -3.2%[7.34 µM] | -9.3% | i[7.34 µM] | -12.7% | 1.1%
Brc1cnc(N2CCCC2)nc1N1CCOCC1 | -16.1% | x | -19.1% | x | 3.9% | 22.4µM*
Cc1cccc(C(=O)Oc2ccccc2C2C[C@]3(C)CC(=O)NC3N2C(=O)c2cccc(C)c2)c1 (stereo partly specified) | 5.86µM* | -20.9% | 10.7% | -33.3% | x | 3.7%
O=C(c1cc(-c2ccc(Br)cc2)n[nH]1)N1CCN(S(=O)(=O)c2ccc(Br)cc2)CC1 | x | u | x | -11.6% | x | x
COc1ccc(C2=C(C)C(=O)N(Cc3ccc(C(=O)NC(C)c4ccccc4)cc3)S2(=O)=O)cc1 (stereo unspecified) | x | -3.2% | x | -2.5% | x | x
O=C(CCNS(=O)(=O)c1ccc(Cl)cc1)N1CCOCC1 | u | -14.1% | 27.6% | -2.9% | 5.2% | -7.4%
O=c1cc(NCc2ccc3c(c2)OCO3)[nH]c(=O)n1-c1ccc(Cl)cc1 | 14.5% | -20.6% | 7.4% | -20.6% | -14.7% | 3.6%
CC(=O)N1CCc2c(sc(NC(=O)c3ccc([N+](=O)[O-])o3)c2C#N)C1 | u | x | 3.7% | x | 52.7% | -8.5%
COc1cccc(CCNCc2cccc(C(F)(F)F)c2)c1 | 42.2%[1.15 µM] | -17.9% | x | -16.1% | -20.5% | -20.0%

Assay outcomes from PubChem BioAssay.
